# Source: the antibiotic and cytotoxicity screens of Wong et al. (2023)
# Hit rate of the full screen: of about 39,000 compounds, about 1,500 (3.8%) were called active. For the sample, actives were picked, then their nearest neighbours and some compounds at random.
# System: HSkMC (human skeletal muscle cells)
# Test: cytotoxicity call (relative viability < 0.9)
# Conditions: 10 µM
row,SMILES,cytotoxicity call
1,C[C@@H]1CN([C@@H](C)CO)C(=O)c2cccc(NS(C)(=O)=O)c2O[C@@H]1CN(C)S(=O)(=O)c1cn(C)cn1,inactive
2,C[C@@H]1CCCCO[C@@H](CN(C)Cc2ccc(C(F)(F)F)cc2)[C@H](C)CN([C@H](C)CO)C(=O)c2cc(NC(=O)NC3CCCCC3)ccc2O1,inactive
3,C[C@H]1CN([C@@H](C)CO)C(=O)c2cccc(NC(=O)Nc3ccccc3)c2O[C@H]1CN(C)Cc1ccc(C(F)(F)F)cc1,inactive
4,Nc1ncnc2c1ncn2[C@H]1C[C@H](O)[C@@H](CO)O1,inactive
5,C[C@H]1CN([C@@H](C)CO)C(=O)CCCn2cc(nn2)CO[C@H]1CN(C)C(=O)C1CC1,inactive
6,C[C@H](CO)N1C[C@H](C)[C@@H](CN(C)C(=O)Nc2cccc(F)c2)Oc2cc(C#CC3(O)CCCC3)ccc2S1(=O)=O,inactive
7,CC(=O)N(C)C[C@@H]1Oc2ncc(C#CC(C)(C)O)cc2C(=O)N([C@@H](C)CO)C[C@@H]1C,active
8,Cc1noc(C)c1NC(=O)Nc1ccc2c(c1)C(=O)N([C@H](C)CO)C[C@H](C)[C@H](CN(C)C(=O)Nc1ccccc1)OCCCC[C@@H](C)O2,inactive
9,COc1cc(C(=O)NCc2ccc(OCCN(C)C)cc2)cc(OC)c1OC.Cl,inactive
10,C[C@H](CO)N1C[C@H](C)[C@@H](CN(C)CC2CC2)Oc2ccc(NS(=O)(=O)c3ccccc3)cc2C1=O,inactive
11,C=CCC[C@@H](Cc1ccc(F)cc1)C(=O)OC[C@@H](NC(=O)[C@@H](CC=C)CC(=O)N(CCO)Cc1ccccc1)c1ccccc1,active
12,C[C@H](NC(=O)[C@@H](Cc1ccc2ccccc2c1)NC(=O)[C@@H](C)N)C(=O)N[C@@H](Cc1c[nH]c2ccccc12)C(=O)N[C@H](Cc1ccccc1)C(=O)N[C@@H](CCCCN)C(N)=O,inactive
13,C[C@@H]1CCCCO[C@@H](CN(C)S(=O)(=O)c2cn(C)cn2)[C@H](C)CN([C@@H](C)CO)C(=O)c2cc(NC(=O)CCCN(C)C)ccc2O1,inactive
14,C[C@H](CO)N1C[C@H](C)[C@H](CN(C)Cc2ccc3c(c2)OCO3)Oc2ccc(NC(=O)Nc3ccc(C(F)(F)F)cc3)cc2C1=O,active
15,C[C@H](CO)N1C[C@H](C)[C@H](CN(C)Cc2cccc(C(F)(F)F)c2)Oc2ncc(-c3ccccc3)cc2C1=O,inactive
16,CC(C)(C)[S@@](=O)N1Cc2cc(C(=O)N[C@H]3CCN(Cc4ccccc4)C3)nc(-c3cccc(-c4ccncc4)c3)c2[C@H]1CCO,inactive
17,C[C@@H]1CN([C@H](C)CO)S(=O)(=O)c2ccc(C3=CCCC3)cc2O[C@H]1CN(C)C(=O)c1cnccn1,inactive
18,C[C@H](CO)N1C[C@H](C)[C@H](CN(C)C(=O)Nc2cccc(C(F)(F)F)c2)OCc2ccccc2-c2c(n(C)c3ccccc23)C1=O,active
19,COc1ccc(NC(=O)N(C)C[C@@H]2OCCCC[C@@H](C)Oc3ccc(NC(=O)Cc4ccccc4)cc3C(=O)N([C@@H](C)CO)C[C@H]2C)cc1,inactive
20,C[C@H]1CN([C@@H](C)CO)C(=O)c2cccc(NC(=O)c3nc4ccccc4s3)c2O[C@@H]1CN(C)C(=O)Nc1cccc2ccccc12,inactive
21,C[C@@H]1CN([C@H](C)CO)C(=O)Cc2cc(NS(=O)(=O)c3ccccc3)ccc2O[C@H]1CN(C)S(=O)(=O)c1cccs1,inactive

row,SMILES,cytotoxicity call
1,C=CCC[C@@H](Cc1ccc(F)cc1)C(=O)OC[C@H](Cc1c[nH]c2ccccc12)NC(=O)[C@@H](CC=C)CC(=O)N[C@H](CO)Cc1ccccc1,inactive
2,C[C@@H]1CCCCO[C@@H](CN(C)Cc2ccc(C(F)(F)F)cc2)[C@H](C)CN([C@@H](C)CO)C(=O)c2cc(NC(=O)NC3CCCCC3)ccc2O1,inactive
3,C[C@@H]1CN([C@H](C)CO)C(=O)c2c(c3ccccc3n2C)-c2ccccc2CO[C@@H]1CN(C)C(=O)Nc1cccc(Cl)c1Cl,active
4,COc1ccc(NC(=O)N2C[C@H](O)COC[C@@H]3O[C@H](CC(=O)NCc4ccccc4OC)CC[C@H]32)cc1,inactive
5,CCNc1cc(=N)n(CC)c2n[nH]c(N)c12,inactive
6,C[C@H]1CN([C@@H](C)CO)C(=O)c2cc(NC(=O)Nc3ccc(C(F)(F)F)cc3)ccc2O[C@@H]1CN(C)Cc1ccc(Cl)c(Cl)c1,inactive
7,Cc1noc(C)c1NC(=O)Nc1ccc2c(c1)C(=O)N([C@H](C)CO)C[C@H](C)[C@H](CN(C)Cc1ccc3c(c1)OCO3)OCCCC[C@H](C)O2,inactive
8,COc1cc2nc(N3CCCN(Cc4ccccc4)CC3)nc(NC3CCN(Cc4ccccc4)CC3)c2cc1OC,inactive
9,Oc1ccc(C2(c3ccccc3F)CCC(F)(F)CC2)cc1,inactive
10,COc1ccc(NC(=O)N(C)C[C@@H]2Oc3ccc(NC(=O)CCCCCC(=O)Nc4ccccc4N)cc3C(=O)N([C@H](C)CO)C[C@@H]2C)cc1,inactive
11,C[C@@H]1CN([C@H](C)CO)C(=O)c2cc(NS(=O)(=O)c3ccc(Cl)cc3)ccc2O[C@@H](C)CCCCO[C@@H]1CN(C)Cc1ccc(Cl)c(Cl)c1,inactive
12,CN1C(=O)c2cc(NC(=O)Cc3cccs3)ccc2OC[C@@H]2O[C@H](CC(=O)NCCCN3CCOCC3)CC[C@H]21,inactive
13,COc1ccc(S(=O)(=O)Nc2ccc3c(c2)OC[C@@H](C)N(C)C[C@@H](C)[C@H](OC)CN(C)C3=O)cc1,inactive
14,CC(C)CC(=O)Nc1cncc(-c2ccc3[nH]nc(-c4nc5cncc(-c6cccc(F)c6)c5[nH]4)c3c2)c1,active
15,Cc1noc(C)c1NC(=O)N(C)C[C@H]1Oc2c(NC(=O)NC(C)C)cccc2C(=O)N([C@@H](C)CO)C[C@@H]1C,inactive
16,C[C@H]1CN([C@@H](C)CO)C(=O)Cc2cc(NC(=O)Nc3ccccc3)ccc2O[C@H]1CN(C)Cc1ccc(Oc2ccccc2)cc1,active
17,C[C@@H]1CCCCO[C@@H](CN(C)C(=O)c2ccccc2)[C@@H](C)CN([C@@H](C)CO)C(=O)c2cc(NC(=O)Cc3ccccc3)ccc2O1,inactive
18,O=C(NC1CCCCC1)N1c2ccccc2C=Cc2ccccc21,inactive
19,COC(=O)COc1nsnc1N1CCOCC1,inactive
20,C[C@@H]1CCCCO[C@@H](CN(C)Cc2ccc(Cl)c(Cl)c2)[C@H](C)CN([C@H](C)CO)C(=O)c2cc(NS(=O)(=O)c3ccccc3)ccc2O1,active
21,COc1ccc2c3c(n(c2c1)C)[C@H](CO)N(C[C@]13CN(C1)S(=O)(=O)c1cn(cn1)C)C(=O)Nc1ccc(cc1)F,inactive
